# Source: PubChem
# This is a sample that favours compounds with a hit; in the whole collection about 4.7% have one here.
# ATXN2 expr inh: Primary qHTS for Inhibitors of ATXN expression. HEK-293 ATXN2-luciferase reporter, luminescence, 24 h. Potency, µM (titrated, usually from 57 µM), for inactives: at the top dose activity change, negative = inhibition, hits mostly inhibitors. 360,000 tested, 0.72% active; note: potency is the fitted concentration of half-maximal effect; % is set by controls: 0 for no effect and ±100 for the full control effect; nearly all actives have a fitted effect of over 55% in size
#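 qHTS (up to 57 uM final) was run with 24 h compound exposure of reporter cells at 37 °C. Each well was multiplexed: SteadyGlo luminescence measured ATXN2-luciferase expression after a fluorogenic Gly-Phe-AFC viability readout (25 uM final).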
# D3 antag: qHTS of D3 Dopamine Receptor Antagonist: qHTS; 360,000 tested, 2.5% active; D3R cells, DiscoveRx beta-arrestin luminescence, antagonist mode; hits give low values; max response, negative = inhibition, %; D(3) dopamine receptor (Homo sapiens), P35462; in the data active = max response below about -50%; inconclusive = no clear call, values can overlap the other calls; note: % is set by controls: 0 for no effect and ±100 for the full control effect
# Target sequence (P35462 whole entry, looked up): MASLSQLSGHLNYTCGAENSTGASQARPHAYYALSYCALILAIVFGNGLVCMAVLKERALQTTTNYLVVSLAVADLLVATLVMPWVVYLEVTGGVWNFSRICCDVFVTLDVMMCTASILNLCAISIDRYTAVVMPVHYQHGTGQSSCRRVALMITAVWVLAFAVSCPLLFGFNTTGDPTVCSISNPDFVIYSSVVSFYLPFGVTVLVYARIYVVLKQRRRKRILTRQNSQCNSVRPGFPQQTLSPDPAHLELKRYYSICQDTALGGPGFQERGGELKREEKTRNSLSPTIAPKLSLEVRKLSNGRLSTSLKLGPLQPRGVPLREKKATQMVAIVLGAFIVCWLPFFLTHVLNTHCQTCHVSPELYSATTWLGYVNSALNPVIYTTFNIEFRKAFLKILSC
#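 Cells expressing the human receptor were seeded at 1500 cells/well, incubated overnight at 37 degrees C in 5% CO2, then exposed to library compounds with dopamine controls for 90 minutes at 37 degrees C before luminescent detection.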
# ATXN viability: Viability Counterscreen for Primary qHTS for Inhibitors of ATXN expression; S2 cells (HEK-293 line with an ATXN2-luciferase reporter) viability, CellTiter-Fluor protease fluorescence, 24 h; Potency, µM (doses to about 56.7 µM), most hits filed as cytotoxic; 400,000 tested, 0.49% active; AID 651635, 2014; note: potency is the fitted concentration of half-maximal effect; nearly all actives have a fitted effect of over 40% in size
# TGFb inhibitor: qHTS for Inhibitors of TGF-b; Potency, µM (series often up to 46.1 µM), for inactives: at the top dose activity, negative = inhibition, usual class: inhibitors; 410,000 tested, 1.2% active; HepG2 CAGA-GFP TGF-b/SMAD3 reporter, GFP fluorescence, 18 h; TGF-beta stimulated, 500 pg/mL final; note: potency is the fitted concentration of half-maximal effect; % is set by controls: 0 for no effect and ±100 for the full control effect; nearly all actives have a fitted effect of over 65% in size
#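 Read-out: total well GFP (ex488/em500-530) summed from mean per-cell fluorescence. Cells: HEPG2 CAGA-GFP, 1% FBS DMEM, 18 h at 37 degrees C with 500 pg/mL final TGF-beta. Unstimulated wells served as the full-inhibition control; stimulated DMSO wells = 0%.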
# HepG2 viability: qHTS for Inhibitors of TGF-b: Cytotox Counterscreen | HepG2 CAGA-GFP viability, ATP luminescence, 18 h | Potency, µM (doses to about 46.1 µM), for inactives: top-dose activity change, negative = cytotoxicity, usual class: cytotoxic | 410,000 tested, 0.76% active; note: potency is the fitted concentration of half-maximal effect
#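 HepG2 CAGA-GFP cells (1000/well, DMEM with 1% FBS) received compound, then TGF-beta at 500 pg/mL final, and were incubated 18 hours at 37 degrees C. Viability was read by CellTiter-Glo luminescence. Media-only wells were set as complete cell-killing and DMSO as no toxicity.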
# DRD3 agonist: qHTS of D3 Dopamine Receptor Agonist: qHTS; max activation, %; D(3) dopamine receptor (Homo sapiens), P35462; 410,000 tested, 0.58% active; D3R DiscoveRx beta-arrestin cells, luminescence, 90 min; in the data active = max activation above about 30%; note: 0% is about no effect
#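 Agonist mode: compounds and dopamine controls were applied to plated cells for 90 min at 37 degrees C after an overnight attachment at 1500 cells/well. Luminescent read-out followed 30 - 60 minutes at room temperature with DiscoveRx detection reagent.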
# Starred values were filed as active, the others as inactive; i = inactive; ? = inconclusive; · = no result shown; ! = not confirmed by another sample. Unless noted, calls come from the whole dose curve; as a rule, active = well fitted curve in the direction sought with a large enough effect; inconclusive = small, poorly fitted or top-dose-only effect, or another doubt; inactive = no such curve, though single readings can be large; an effect the other way counts as inactive or inconclusive.
SMILES,ATXN2 expr inh,D3 antag,ATXN viability,TGFb inhibitor,HepG2 viability,DRD3 agonist
O=C(COC(=O)c1ccccc1OCC(=O)Nc1ccc(Br)cc1)Nc1ccccc1,-5%,-51*,?,-11%,-38%,-4
O=c1ccn([C@@H]2O[C@H](CNS(=O)(=O)c3csc(-c4ccno4)c3)[C@@H](O)[C@H]2O)c(=O)[nH]1,5%,16,i,-1%,8%,44*
COC(=O)c1ccc(CN2CCCC(C(=O)c3ccccc3OC)C2)cc1 (stereo unspecified),-33%,-51*,i,-14%,-25%,-25
COc1ccc(CNC(=O)c2c(N)n(CCCN3CCOCC3)c3nc4ccccc4nc23)cc1,?,36,i,11µM*,-115%,9
CCCCCCn1c(=O)c2c(ncn2C)n(C)c1=O,8%,·,i,·,·,·
COc1c(OC2OC(C(=O)O)C(O)C(O)C2O)cc(O)c2c(=O)cc(-c3ccccc3)oc12 (stereo unspecified),0%,3,i,-13%,-2%,0
CC(=O)Nc1ccc(NC(=O)C2Cc3c(-c4cccc(C(C)=O)c4)ccnc3O2)cc1 (stereo unspecified),12%,0,i,27%,0%,-10
CCC(NC(C)C)C(O)c1ccc(O)c2[nH]c(=O)ccc12 (stereo unspecified),-6%,-7,·,-6%,-36%,35*
Nc1c(C(=O)N2CCOCC2)sc2nc3c(cc12)CCCC3,3.2µM*,5,i,4%,-16%,-1
COC(=O)c1sc2cccc(F)c2c1S(=O)(=O)NCc1ccccc1Cl,0%,·,i,?,-36%,4
CC1CCN(CCc2nc3cc(NC(=O)Nc4ccccc4)ccc3n2C)CC1,39%,-60*,i,-8%,-6%,-5
Cc1ccc(Nc2cc(C)nc3nc(Cc4ccc(Cl)cc4)nn23)cc1,14µM*,·,·,4µM*,-58%,-6
CN(C)CCCN1c2ccc(O)cc2Sc2ccc(Cl)cc21,·,-110*,?,-11%,-41%,-8
COC(=O)/C=C1\S/C(=N/NC(=O)c2ccccc2)NC1=O,5%,-65*,i,-6%,-12%,-2
COC(=O)c1cc2oc3ccccc3c2n1CC(=O)Nc1cc(OC)cc(OC)c1,-12%,·,i,-19%,-31%,-12
O=C(N/N=C/c1cccc(O)c1)c1ccc(NC(=O)C2CCCCC2)cc1,-1%,1,i,-1%,-1%,2
COc1ccc(C(=O)Nc2ccc3nc4c(c(Nc5ccc(OC)c(OC)c5)c3c2)CCCC4)c(OC)c1,?,·,28µM*,?,-88%,-7
Cc1cccc(/C=N\NC(=O)c2csnn2)c1,39%,-91*,i,30%,-10%,-14
CNc1sc(C(=O)c2ccccc2F)c(N)c1-c1nc2ccccc2s1,·,-53*,·,-7%,-37%,-7
Cc1cc(Cl)c(OCCOCCN2CCN(C)CC2)c(Br)c1,-7%,1,i,1%,-19%,-22
COc1ccc(C(=O)N2CCN(C3CCCCC3)CC2)c(OC)c1,0%,-86*,?,-7%,60%,-2
CCCCc1ccc(NC(=O)c2cc3c(=O)n4ccccc4nc3n2C)cc1,·,·,·,-3%,6%,8
CC(C)c1ccc(/C=C(\C#N)c2nc(-c3ccc(O)cc3)cs2)cc1,?,·,i,?,18µM*,-14
OCC(O)C[n+]1cccc(Br)c1 (stereo unspecified),·,·,·,16%,-20%,·
CC(C)(C)c1ccc(C2=NC(C)(C)N(CC(=O)Nc3ccc(F)c(F)c3)C2=O)cc1,·,·,·,·,-36%,3
SMILES,ATXN2 expr inh,D3 antag,ATXN viability,TGFb inhibitor,HepG2 viability,DRD3 agonist
Cc1[nH]c2ccc(Br)cc2c(=O)c1CN1CCOCC1,-4%,-70*,i,13%,0%,0
CCc1ccccc1Nc1nn2c(=O)c3ccc(C(=O)NCc4ccccc4OC)cc3nc2s1,?,·,i,29%,1%,3
Cc1ccc(SCCN2CCC(NC(=O)OCc3ccccc3)CCC2=O)cc1 (stereo unspecified),-2%,16,i,0%,-12%,6
COCC(=O)Nc1cc(C(=O)N2CCCC(C(N)=O)C2)cc2nc(-c3ccccc3)n(C)c12 (stereo unspecified),·,·,i,·,·,·
COC(=O)c1ccc2nc(NC(=O)C(C)(C)C)sc2c1,?,17,i,0%,-15%,4
Cc1ccc(S(=O)(=O)Nc2ccc(O)c(Sc3ncn[nH]3)c2)cc1,32%,1,i,-1%,5%,21
Cc1ccc(N2C(=O)C(c3c(C)[nH]n(-c4ccccc4)c3=O)(C(F)(F)F)C3=C2CC(C)(C)CC3=O)cc1 (stereo unspecified),7%,-75*,i,?,-23%,3
Cc1n(N)c2ccccc2[n+]1CC(=O)c1ccccc1,-13%,-82*,i,0%,0%,-11
CC(=O)/C=C/C=C1/C2CCC(C2)C1(C)C (stereo unspecified),-5%,·,i,·,·,·
C#CCOCCOCCOCCNc1nc(N2CCN(C(=O)[C@H]([C@@H](C)CC)n3cc([C@@H](N)Cc4ccc(O)cc4)nn3)CC2)nc(N2CCN(C(=O)[C@H](Cc3ccc(O)cc3)n3cc([C@@H](N)C(C)CC)nn3)CC2)n1 (stereo partly specified),0%,-16,i,6%,-4%,-17
Cc1cccc(CCN2CCN=C2Nc2ccccc2)c1,-15%,-56*,i,?,4%,-46
CCOc1ccc(NC(=O)c2c(NCc3cccnc3)sc3c2CCC(C)C3)cc1 (stereo unspecified),·,·,·,13µM*,-41%,-7
CCN1/C(=C/C(C)=C/c2sc3ccccc3[n+]2CC)Sc2ccccc21,?,-59*!,5.6µM*,4.5µM*,-91%,-9
COc1cccc(CNCCSc2nnnn2C)c1OCc1ccc(Cl)cc1Cl,-3%,·,i,?,-50%,-19
N#Cc1nc(COc2ccc(-c3ccccc3)cc2)oc1NCCCN1CCOCC1,32µM*,18,?,7%,-43%,-3
O=C(/C=C/c1cccs1)c1cc(Br)ccc1OC(=O)N1CCOCC1,?,-11,i,-4%,11µM*,-2
